Several values for one entry are separate records, joined by “and”; a condition that tells them apart may be missing. Equal values may be shown once. Records with an inconclusive call do not appear. Entries that show only a call come without a potency. A structure can be active in one record and inactive in another. Activity calls are given as the source filed them. Calls follow the shape of the dose curve; as a rule, active = well fitted curve in the direction sought with a large enough effect in the repeat runs; inconclusive = weak or mixed curves; inactive = no such curve, though single readings can be large; an effect the other way counts as inactive or inconclusive.
Target: Aryl hydrocarbon receptor (Homo sapiens) (UniProt P35869)
Experiment: qHTS assay to identify small molecule that activate the aryl hydrocarbon receptor (AhR) signaling pathway (AID 743085); also: nearly all actives have a fitted effect of over 15% in size
Conditions: HepG2 AhR-luc (HG2L7.5c1), luciferase, 24 h; series mostly up to 70.3 µM
Outline: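 Reporter assay in engineered HepG2 line HG2L7.5c1, whose plasmid carries twenty dioxin responsive elements upstream of firefly luciferase. Treatment lasted 24 h at 37C; ONE-Glo luminescence gauged induction.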
Potency is read from the fitted curve at half-maximal effect.

Aryl hydrocarbon receptor (Homo sapiens), sequence (P35869 whole entry, looked up): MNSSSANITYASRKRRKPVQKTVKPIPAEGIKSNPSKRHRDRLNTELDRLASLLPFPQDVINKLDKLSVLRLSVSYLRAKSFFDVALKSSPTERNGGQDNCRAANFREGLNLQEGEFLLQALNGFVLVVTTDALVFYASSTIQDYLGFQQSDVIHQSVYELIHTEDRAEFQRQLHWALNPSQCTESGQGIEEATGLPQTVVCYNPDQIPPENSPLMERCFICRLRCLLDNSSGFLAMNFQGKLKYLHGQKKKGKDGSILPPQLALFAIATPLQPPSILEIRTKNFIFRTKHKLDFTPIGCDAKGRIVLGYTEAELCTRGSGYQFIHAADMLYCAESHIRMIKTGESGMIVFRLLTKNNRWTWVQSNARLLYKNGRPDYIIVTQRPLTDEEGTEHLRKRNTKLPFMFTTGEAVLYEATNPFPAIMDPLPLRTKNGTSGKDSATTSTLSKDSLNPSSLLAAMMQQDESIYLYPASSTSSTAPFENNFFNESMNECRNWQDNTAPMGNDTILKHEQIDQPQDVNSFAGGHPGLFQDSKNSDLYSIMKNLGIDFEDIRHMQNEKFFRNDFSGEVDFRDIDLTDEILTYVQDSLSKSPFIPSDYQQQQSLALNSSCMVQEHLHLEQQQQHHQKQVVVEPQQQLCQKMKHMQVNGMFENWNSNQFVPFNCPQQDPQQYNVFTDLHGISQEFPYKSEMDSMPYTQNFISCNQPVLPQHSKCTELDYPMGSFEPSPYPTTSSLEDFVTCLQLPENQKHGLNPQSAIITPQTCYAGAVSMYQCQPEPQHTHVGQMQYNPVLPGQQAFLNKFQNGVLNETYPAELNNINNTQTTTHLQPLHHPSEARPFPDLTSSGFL

| Structure (SMILES) | Potency |
| --- | --- |
| CC/C=C1/OC(=O)c2ccccc21 | inactive |
| COc1cc(N)c(Cl)cc1C(=O)NC1CCN(CCCOc2ccc(F)cc2)CC1OC (stereo not given) | inactive |
| CC(=O)Oc1ccc([N+](=O)[O-])cc1CCl | inactive |
| O=C(Nc1cccc2c(=O)cc(-c3nn[nH]n3)oc12)c1ccc(OCCCCc2ccccc2)cc1 | inactive |
| Cc1ccccc1N=C(N)Nc1ccccc1C | inactive |
| CCOC(=O)OC(C)OC(=O)[C@@H]1N2C(=O)[C@@H](NC(=O)[C@H](N)c3ccccc3)[C@H]2SC1(C)C (stereo not given in full) | inactive |
| CC1=Nc2ccc3ccccc3c2C1(C)C | inactive |
| CC(C)c1nc(CN(C)C(=O)N[C@H](C(=O)N[C@@H](Cc2ccccc2)C[C@H](O)[C@H](Cc2ccccc2)NC(=O)OCc2cncs2)C(C)C)cs1 | inactive |
| CC1=C(CC=O)C(C)(C)CCC1 | inactive |
| CC1CC(OC(=O)C(O)c2ccccc2)CC(C)(C)N1C (stereo not given) | inactive |
| Cc1ccc(CO)cc1 | inactive |
| NC1[C@H]2CN(c3nc4c(cc3F)c(=O)c(C(=O)O)cn4-c3ccc(F)cc3F)C[C@@H]12 (stereo not given in full) | inactive |
| O=C1c2ccccc2C(=O)C1c1nc2ccccc2c(Br)c1O | 9.69 µM (active) |

System: not listed separately
Experiment: qHTS assay to identify small molecule that activate the aryl hydrocarbon receptor (AhR) signaling pathway - cell viability counter screen (AID 743086); also: nearly all actives have a fitted effect of over 45% in size
Conditions: HepG2-AhR-luc viability, CellTiter-Fluor, 24 h; series mostly up to 70.3 µM
Outline: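 Cytotoxicity counter screen: CellTiter-Fluor signal (30 min, 37 C) in 4000 HepG2 cells/well carrying the DRE-luciferase reporter, following 24 h compound exposure at 37 C.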

| Structure (SMILES) | Potency |
| --- | --- |
| CC1CC(C)C(=O)C1=O (stereo not given) | inactive |
| O=C=Nc1cccc(C(F)(F)F)c1 | inactive |
| CCCCN1CCCC1C(=O)Nc1c(C)cc(C)cc1C (stereo not given) | inactive |
| O=C(OCC(O)CO)c1ccccc1Nc1ccnc2cc(Cl)ccc12 (stereo not given) | inactive |
| CCCCCCCCN | inactive |
| O=Cc1c2ccccc2c(Cl)c2ccccc12 | inactive |
| CCC=CC#N | inactive |
| C=CC(=O)[O-].C=CC(=O)[O-].[Zn+2] | inactive |
| CC(C)=CCC1C(=O)N(c2ccccc2)N(c2ccccc2)C1=O | inactive |
| CO/N=C(/C(=O)N[C@@H]1C(=O)N2C(C(=O)O)=C(COC(N)=O)CS[C@H]12)c1ccco1 | inactive |
| C=C1CCC2CC1C2(C)C (stereo not given) | inactive |
| Cc1ccc(OC(=O)c2ccccc2O)cc1 | inactive |
| O=C(O)CCC(=O)C(=O)O | inactive |
| C=C1c2cccc(O)c2C(O)=C2C(=O)[C@]3(O)C(O)=C(C(N)=O)C(=O)[C@@H](N(C)C)[C@@H]3[C@@H](O)[C@H]12 | inactive |
| CC(C)C=O | inactive |
| CN1C(C(=O)Nc2ccccn2)=C(O)c2sccc2S1(=O)=O | inactive |
| Cc1cscn1 | inactive |
| CCC(OCCCOC)OC(C)=O (stereo not given) | inactive |
| CC/C=C1/OC(=O)c2ccccc21 | inactive |

| Structure (SMILES) | Potency |
| --- | --- |
| CCOC(=O)C1=C(C)NC(C)=C(C(=O)OC)C1c1cccc(Cl)c1Cl (stereo not given) | inactive |
| COc1cc(N)c(Cl)cc1C(=O)NC1CCN(CCCOc2ccc(F)cc2)CC1OC (stereo not given) | inactive |
| C=C(C)C(=O)OCCOCCOC(=O)C(=C)C | inactive |
| O=C(Nc1cccc2c(=O)cc(-c3nn[nH]n3)oc12)c1ccc(OCCCCc2ccccc2)cc1 | inactive |
| Cc1ccccc1N=C(N)Nc1ccccc1C | inactive |
| CCOC(=O)OC(C)OC(=O)[C@@H]1N2C(=O)[C@@H](NC(=O)[C@H](N)c3ccccc3)[C@H]2SC1(C)C (stereo not given in full) | inactive |
| CC1=Nc2ccc3ccccc3c2C1(C)C | 54.5 µM (active) |
| CC(C)c1nc(CN(C)C(=O)N[C@H](C(=O)N[C@@H](Cc2ccccc2)C[C@H](O)[C@H](Cc2ccccc2)NC(=O)OCc2cncs2)C(C)C)cs1 | inactive and 13.3 µM (active) |
| CC1=C(CC=O)C(C)(C)CCC1 | inactive |
| O=C(/C=C/c1ccccc1)OCCc1ccccc1 | inactive |
| CN1C(=O)OC(C)(C)C1=O | inactive |
| CCN(CC)CCNC(=O)COc1ccc(OC)cc1 | inactive |
| CC1CC(OC(=O)C(O)c2ccccc2)CC(C)(C)N1C (stereo not given) | inactive |
| Cc1ccc(CO)cc1 | inactive |
| CC(CO)CO | inactive |
| O=C1c2ccccc2C(=O)C1c1nc2ccccc2c(Br)c1O | inactive |
| CC(C)(O)c1ccc(CNC(=O)c2cccnc2Oc2ccc3nonc3c2)cc1 | inactive |
| CCCCCCCCCCC(=O)O | inactive |

From PubChem BioAssay (Tox21)
